Compound activity from PubChem BioAssay.
A selection follows.
aSyn UTR act = Activators working through SNCA 5'UTR binding (MLPCN); activity score, % (tested at 7.5 µM), hits read low; 300,000 compounds, 7.1% hits; alpha-synuclein 5'UTR reporter, activators screen; in the data active = activity score below about -60%
* marks the source's active call; other numbers are inactive results.

SMILES	aSyn UTR act
Cc1ccc(C(=O)CCC(=O)Nc2ncccc2O)cc1	-70.4*
Cc1nc(COC(=O)c2c(C)nn(-c3ccccc3)c2C)cs1	-104.2*
O=C(/C=C/c1c[nH]c2ccccc12)c1cccc2ccccc12	-94.7*
COc1ccc2nc3sc(C(=O)NCCCN4CCc5ccccc5C4)cc3cc2c1	-83.7*
Cc1ccc([N+](=O)[O-])cc1N/C=C/C(=O)c1ccco1	-138.4*
COc1ccc(OCCOc2ccc(C)nc2[N+](=O)[O-])cc1	-106.1*
CCCc1ccc(Oc2cc(C)nc(N3CCOCC3)n2)cc1	-63.5*
C=CCn1cccc(C(=O)Nc2ccc(F)cc2)c1=O	-101.0*
Cc1cccc(NC(=O)c2c(C)nn(-c3ccccc3)c2Cl)c1	-96.5*
O=C(Nc1ccc(F)c(Cl)c1)N1CCCCCC1	-75.5*
O=C(Nc1ccc(-c2nc3ccccc3s2)c(OC(=O)c2ccccc2)c1)c1ccccc1	-175.0*
Nc1nc(-c2ccc3ccccc3c2)cs1	-192.8*
COC(=O)c1ccc(COc2ccc(C)c(C)c2)o1	-198.4*
O=C(C[n+]1cc(-c2ccc(F)cc2)n2c1CCC2)Nc1nc(-c2ccc(F)cc2)cs1	-63.0*
Nc1cc(C(F)(F)F)ccc1C(=O)O	-62.3*
CC(C)c1ccc(C(O)Cc2nc3ccccc3n2C)cc1 (stereo not given)	-102.4*
O=C(CCl)Nc1c(C(=O)Nc2ccc3c(c2)OCCO3)oc2ccccc12	-139.0*
COc1ccc(C2=NN(C(=O)COc3ncnc4ccccc34)C(c3ccco3)C2)cc1 (stereo not given)	64.0
Fc1cnc(N2CCc3ccccc32)nc1N1CCc2ccccc21	-81.9*
O=C(Nc1nc2cc3c(cc2s1)OCCO3)C1=COCCO1	99.0
Cc1ccc(NC(=O)c2snc3ccc(Cl)cc23)cc1C	-215.8*
Cc1ccc(-c2cc(-c3cccc(F)c3)n[nH]2)c(O)c1	-153.9*
Cc1ccc(C(=O)N/N=C2\CCCc3ccccc32)c(C)c1	-160.6*
CCOC(=O)C1=C(Cc2ccc(C)cc2)C(=O)c2ccccc2C1=O	-65.4*
CCNc1oc(/C=C/c2ccc(OCC)cc2)nc1C#N	-188.1*
SMILES	aSyn UTR act
COc1ccccc1NC(=O)C(=O)/C=C(\O)c1ccccc1	-130.7*
O=c1oc2ccccc2cc1-c1cn2ccccc2n1	98.2
CCN(CC(=O)NCc1ccc(F)cc1)C(=O)/C=C/c1ccc(OC)c(S(=O)(=O)NC(C)C)c1	63.2
O=Cc1cc2ccccc2nc1SCc1ccc(Cl)c(Cl)c1	109.1
CCC(Sc1nc2ccccc2c(=O)[nH]1)C(=O)Nc1ccc(C(C)=O)cc1 (stereo not given)	-79.1*
Cc1nn(-c2ccc(C(=O)O)cc2)c(N)c1-c1ccccc1	-178.9*
O=C(NC(=O)c1ccccc1O)c1ccc(C(F)(F)F)cc1	-69.0*
Cc1ccc(C2NC(=O)c3c(sc4c3CCN(C)C4)N2)s1 (stereo not given)	-72.1*
CSc1ccccc1OCc1cc(C(=O)N(C)Cc2ccc3nsnc3c2)no1	-160.5*
CCCOc1ccc(-c2csc(N)n2)cc1[N+](=O)[O-]	-81.2*
O=C(Nc1cccc(Cl)c1)Nc1ccc(Br)cc1F	-114.6*
O=C(COc1ccc(Cl)cc1Cl)NCc1ccco1	-64.1*
COc1ccccc1C(CCNCc1ccc(N(C)C)cc1)c1ccc(OC(C)C)cc1 (stereo not given)	135.3
CC(NC(=O)CCc1nnc(Cc2cccc(C(F)(F)F)c2)o1)C1CC1 (stereo not given)	-77.1*
CCC(C)(C)c1nnc(NC(=O)c2ccc([N+](=O)[O-])cc2)s1	-149.3*
O=c1[nH]c(=O)c2nc3c4ccccc4c4ccccc4c3nc2[nH]1	-69.8*
C(=C\c1ccccc1)/C=N/Nc1nc2ccccc2[nH]1	-274.8*
C/C(=N\Nc1ccccn1)c1cccs1	-147.9*
Cc1cccc(CS(=O)(=O)c2ncc(Cl)c(C(=O)NCc3ccccc3)n2)c1	63.8
O=C(CN1C(=O)c2ccccc2S1(=O)=O)c1ccc(O)c(O)c1	63.5
O=C(c1ccco1)N1CCN(c2ccc(N3CCCCC3)nn2)CC1	-133.1*
N/C(=N/OC(=O)c1ccc(Cl)cc1)c1ncc([N+](=O)[O-])s1	-78.3*
O=C(Nc1nccs1)c1ccc(-c2ccc(Cl)cc2)o1	-206.6*
Cc1cccc(NC(=O)c2cc3ccccc3c(=O)o2)n1	-190.7*
Nc1ncnc(N)c1N=Nc1ccccc1	111.8
SMILES	aSyn UTR act
CCOC(=O)C1CCN(C(=O)c2cc(COc3ccc(OC)c4ccccc34)on2)CC1	-124.1*
COCCN(CCOC)S(=O)(=O)c1ccc(C(=O)Nc2sc3c(c2C(N)=O)CCCCC3)cc1	-106.6*
Cc1cc(O)c(C(=O)/C=C/c2ccccc2Br)c(=O)o1	-170.6*
Cc1cc(C)n(-c2ccc(C(=O)Nc3ccc4c(c3)OCO4)cc2)n1	-172.6*
Oc1ccc(-c2cccc(-c3ccc(O)cc3)n2)cc1	-67.9*
Cc1cccc(-n2ncc3c(N4CC(C)CC(C)C4)ncnc32)c1 (stereo not given)	-109.1*
COc1cccc(C(=O)NCC(=O)N2CCC(C)CC2)c1	-115.0*
COc1cc(CNc2ccc3[nH]c(=O)[nH]c3c2)ccc1OCc1ccc(C)cc1	-118.3*
COC(=O)c1ccc(OCC(=O)c2ccccc2)cc1	-133.2*
CCO[C@@H]1OC(C(=O)NCc2nc3ccccc3[nH]2)=C[C@H](C(C)(C)C)[C@H]1CCCO	85.2
Cc1csc(NC(=O)c2ccc(S(=O)(=O)N3CCCC3)cc2)n1	-62.3*
CCc1ccc(C(=O)NC2CCCCC2)s1	-81.8*
Cc1ccccc1C(=O)NC(C(=O)Nc1nc2c(s1)CCCC2)C(C)C (stereo not given)	-66.0*
C=CCN(C(=O)CCc1ccccc1OC)c1nc(-c2ccc(S(C)(=O)=O)cc2)cs1	70.8
CC(C)NC(=S)N/N=C/c1c[nH]c2ccccc12	-123.8*
CCN(CC)C(=N)/C(C#N)=N/Nc1ccc(C)cc1	-135.5*
CC(C)(C)c1ccc(OCc2nc(-c3ccccn3)no2)c(Br)c1	-189.6*
Cc1nn(-c2ccccn2)c2c1-c1nc(N)ncc1CC2	-101.1*
O=C1OC(c2ccc(Br)cc2)=N/C1=C\N1CCCCC1	-95.2*
COc1ccc(CCC(=O)N2CCc3ccccc32)cc1	-90.5*
c1ccc(-c2onc3cc4c(cc23)OCCO4)cc1	-167.1*
O=C(Nc1ccc(Br)cn1)c1cccc(-c2cc3ccccc3oc2=O)c1	-112.3*
CN1C2CCC1/C(=C\c1ccc(F)cc1)C(=O)/C2=C/c1ccc(F)cc1	-134.1*
COc1cccc(-c2csc(NC(=O)C3CC3)n2)c1	-161.4*
CCOc1ccc(NC(=O)Nc2cccc(C)n2)cc1	-142.9*
SMILES	aSyn UTR act
COc1cccc(NC(=O)C(=O)N2CCOCC2)c1	-172.8*
CCOc1ccc(/C=C/c2nc(C#N)c(NCCCOC)o2)cc1	-149.5*
COc1ccc(NC(=O)/C=C/c2ccco2)cn1	-237.3*
CN(C)CCNC(=O)C(=O)Nc1ccc2c(c1)N(S(=O)(=O)c1cccs1)CCC2	-63.2*
Cc1ccc(/C(N)=N/OC(=O)CCC2CCCC2)cc1	-85.2*
CN(Cc1ccccc1)c1ncnc2c1cnn2-c1ccccc1	-168.7*
Cc1ccccc1OCc1nnc(SCC(=O)Nc2ccc3nc(SCC(=O)Nc4ccccc4)sc3c2)n1C	-70.1*
Cc1cc(C(=O)Nc2ccc(Cl)cc2)c(C)n1Cc1cccs1	-67.2*
CC(=O)Nc1ccc(NC(=O)Nc2cccc(Cl)c2)cc1	-79.2*
Cc1ccc(N/N=C2\CS(=O)(=O)N(C)c3ccsc32)cc1	-149.3*
C/C(=N\NC(=O)COc1ccccc1)c1cccs1	-85.0*
